Compound activity: PubChem, Broad Institute
This excerpt belongs to a sample that is enriched for hits.
IDE exosite FP: insulin-degrading enzyme (human) exo-site inhibition | P14735 | purified IDE, FL-6b probe fluorescence polarization; hits give low values | z-score at 20 µM | hit rate 6.3% among 17,000;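 active = z-score of -3 or lower, meaning strong loss of probe binding signal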;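 note: His-tagged human IDE residues 42-1019 made in E. coli with 30 nM FL-6b probe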
Large screens that a line does not name were inactive; ! = a repeat was not active.

C/C=C/c1ccc([C@@H]2[C@H]3CN(C(=O)CN(C)C)CCCCN3[C@H]2CO)cc1	none
C/C=C/c1ccc([C@H]2[C@@H](CO)N3C(=O)CN(C(=O)NC4CCCCC4)C[C@@H]23)cc1	none
COc1ccc(C#Cc2ccc([C@@H]3[C@@H](CO)N4C(=O)CN(C(=O)NC(C)C)C[C@H]34)cc2)cc1	none
CN(C[C@@H]1N[C@H](CO)[C@H]1c1ccccc1)C(=O)c1ccccn1	none
C[C@@H]1CN([C@@H](C)CO)C(=O)c2ccccc2-c2ccccc2CO[C@@H]1CN(C)C(=O)CCC(F)(F)F	none
O=C(CN1CCOCC1)N1CCCCN2[C@H](CO)[C@H](c3ccc(C#Cc4ccccc4F)cc3)[C@@H]2C1	IDE exosite FP -5
CCCC#Cc1ccc([C@H]2[C@H](CO)N3C(=O)CN(C(=O)c4ccccc4)C[C@@H]23)cc1	none
COc1ccc(CN(C)C[C@H]2OCc3cnnn3CCCC(=O)N([C@@H](C)CO)C[C@H]2C)cc1	none
c1cncc(CN2C[C@@H]3N[C@H](C2)C3c2ccc(-c3cccnc3)cc2)c1 (stereo not given in full)	none
CCCNC(=O)N1[C@H](CO)[C@H](c2ccccc2-c2cccc(C)c2)[C@@H]1C#N	none
O=C(c1ccccc1F)N1CC(=O)N2[C@H](C1)[C@H](c1ccc(C#Cc3ccccc3)cc1)[C@@H]2CO	IDE exosite FP -3.36
COc1ccc(NC(=O)N2CCCCN3[C@@H](CO)[C@@H](c4ccc(-c5ccccc5C)cc4)[C@@H]3C2)cc1	IDE exosite FP -4.5
O=C(c1cnccn1)N1CC(=O)N2[C@@H](CO)[C@H](c3ccc(C#CCC4CCCC4)cc3)[C@@H]2C1	none
CN(C)CC#Cc1ccc([C@@H]2[C@H](CO)N3CCCCN(C(=O)CN(C)C)C[C@@H]23)cc1	none
O=C(CC1CC1)N1CC(=O)N2[C@H](CO)[C@H](c3ccc(C#Cc4ccc(F)cc4)cc3)[C@H]2C1	none
C[C@@H](O)C#Cc1ccc([C@H]2[C@@H](CO)N3CCCCN(C(=O)c4ccc(F)cc4)C[C@@H]23)cc1	none
CCCNC(=O)N1CC(=O)N2[C@H](CO)[C@H](c3ccc(-c4ccc(C)cc4)cc3)[C@@H]2C1	none
COc1ccc(NC(=O)N(C)C[C@@H]2OCCCC[C@H](C)Oc3ccc(NC(=O)c4ccncc4)cc3C(=O)N([C@@H](C)CO)C[C@H]2C)cc1	none
Cc1ccccc1S(=O)(=O)N1CCCCN2[C@H](CO)[C@@H](c3ccc(-c4cncnc4)cc3)[C@@H]2C1	IDE exosite FP -4.6
O=C(Nc1cccc(F)c1)N1CC(=O)N2[C@H](C1)[C@@H](c1ccc(-c3ccccc3F)cc1)[C@@H]2CO	none
N#C[C@H]1[C@H](c2ccc(C#CC3CCCC3)cc2)[C@@H](CO)N1C(=O)Cc1ccccn1	none
O=C(C1CCC1)N1CC(=O)N2[C@H](CO)[C@@H](c3ccc(-c4ccccc4F)cc3)[C@@H]2C1	IDE exosite FP -9.1
C[C@@H]1CC=CC[C@@H](c2ccc3c(c2)OCO3)NC(=O)[C@H](C)N(C)C(=O)c2ccccc2O1 (mixture of isomers)	none
O=C(Nc1ccc(F)cc1)N1CC(=O)N2[C@H](CO)[C@H](c3ccc(C#Cc4ccccc4)cc3)[C@@H]2C1	none
O=C(c1cccnc1)N1CC(=O)N2[C@H](CO)[C@@H](c3ccc(-c4ccc(F)cc4)cc3)[C@H]2C1	none
OC[C@H]1[C@H](c2ccc(C#CC3(O)CCCC3)cc2)[C@H]2CN(Cc3ccncc3)CCCCN21	none
CCCC#Cc1ccc([C@@H]2[C@H]3CN(C(=O)c4ccncc4)CC(=O)N3[C@H]2CO)cc1	none
COc1ccccc1NC(=O)N1CC(=O)N2[C@@H](CO)[C@H](c3ccc(C#CC(C)C)cc3)[C@@H]2C1	none
N#C[C@H]1[C@@H](c2ccccc2)[C@@H](CO)N1S(=O)(=O)Cc1ccccc1	none
N#C[C@@H]1[C@H](c2ccc(-c3ccccc3F)cc2)[C@@H](CO)N1C(=O)C1CCC1	none
Cc1ccccc1-c1ccc([C@@H]2[C@@H](CO)N3C(=O)CN(S(C)(=O)=O)C[C@@H]23)cc1	IDE exosite FP -13
CCCC(=O)N1CC2(CCN(S(=O)(=O)CC)CC2)c2c(n(C)c3cc(OC)ccc23)[C@@H]1CO	none
CN(C)C(=O)c1ccc(-c2ccc([C@H]3[C@H](CO)N4CCCCN(CC5CC5)C[C@@H]34)cc2)cc1	none
C[C@H](CO)N1C[C@H](C)[C@@H](CN(C)C(=O)c2cc(Cl)cc(Cl)c2)OCc2ccccc2-c2ccccc2C1=O	none
COc1ccc(-c2ccc([C@H]3[C@H](C#N)N(C(=O)C4CCCC4)[C@H]3CO)cc2)cc1	none
COc1ccc(NC(=O)N2CCCCN3[C@@H](CO)[C@H](c4ccc(-c5ccccc5C)cc4)[C@@H]3C2)cc1	IDE exosite FP -10
COCC#Cc1ccc([C@H]2[C@H](CO)N3C(=O)CN(C(=O)Nc4cc(F)ccc4F)C[C@@H]23)cc1	none
C[C@H]1CN([C@@H](C)CO)C(=O)CCCn2nncc2CO[C@@H]1CN(C)C(=O)CCC(F)(F)F	none
CCCNC(=O)N1[C@H](CO)[C@@H](c2ccccc2-c2ccc(C)cc2)[C@@H]1C#N	none
COc1cccc(NC(=O)N2C[C@H](O)COC[C@@H]3O[C@@H](CC(=O)N(C)C)CC[C@H]32)c1	none
CS(=O)(=O)N1[C@H](C#N)[C@@H](c2ccccc2-c2ccccc2F)[C@H]1CO	none
CCS(=O)(=O)N1CCCCN2[C@H](CO)[C@@H](c3ccc(-c4ccccc4F)cc3)[C@H]2C1	none
CN(C)C(=O)c1cccc(-c2ccc(C3[C@@H]4CN(Cc5nccs5)C[C@H]3N4)cc2)c1 (stereo not given in full)	IDE exosite FP -3.2!
CS(=O)(=O)N1CCCCN2[C@H](CO)[C@H](c3ccc(C#Cc4ccccn4)cc3)[C@@H]2C1	none
O=S(=O)(Cc1ccccc1)N1CCCCN2[C@H](CO)[C@H](c3ccc(C#Cc4ccccc4)cc3)[C@@H]2C1	none
O=C(Nc1ccccc1F)N1CC(=O)N2[C@@H](CO)[C@@H](c3ccc(C#Cc4ccc(F)cc4)cc3)[C@@H]2C1	none
O=C(C1CCOCC1)N1CC(=O)N2[C@H](CO)[C@H](c3ccc(-c4ccccc4F)cc3)[C@H]2C1	IDE exosite FP -7.6
O=C(C[C@H]1C=C[C@@H](NC(=O)c2ccc3c(c2)OCO3)[C@@H](CO)O1)NC1Cc2ccccc2C1	none
COCC(=O)N1[C@H](C#N)[C@H](c2ccccc2C2=CCCCC2)[C@@H]1CO	none
O=C(C[C@@H]1C[C@@H]2c3cc(NC(=O)CC4CC4)ccc3O[C@@H]2[C@@H](CO)O1)NCC1CC1	none
Cc1nn(C)cc1NC(=O)C[C@H]1CC[C@H]2[C@H](COc3ccc(NC(=O)C4CCOCC4)cc3C(=O)N2C)O1	none
O=C(C1CCOCC1)N1[C@H](CO)[C@@H](c2ccccc2)C12CN(Cc1cccc(Cl)c1)C2	none
O=C(Nc1cccc(F)c1)N1CCCCN2[C@H](CO)[C@@H](c3ccc(-c4ccccc4F)cc3)[C@H]2C1	none
CCCC#Cc1ccc([C@H]2[C@@H](CO)N3C(=O)CN(C(=O)Cc4cccnc4)C[C@@H]23)cc1	none
CCCC#Cc1ccc([C@@H]2[C@@H](CO)N3C(=O)CN(C(=O)Nc4ccccc4F)C[C@H]23)cc1	none
CCCNC(=O)N1CC(=O)N2[C@H](CO)[C@H](c3ccc(C#CCC4CCCC4)cc3)[C@@H]2C1	none
CC(=O)N1[C@@H](CO)[C@H](c2ccccc2)[C@@H]1CN(C(=O)NC(C)C)C1CCCC1	none
O=C1CN(S(=O)(=O)c2ccccc2)C[C@H]2[C@H](c3ccc(C#Cc4ccccc4)cc3)[C@@H](CO)N12	none
COc1ccc2c3c(n(C)c2c1)[C@@H](CO)N(C)CC31CCN(C(=O)c2cccnc2)CC1	none
CN1c2ccc(-c3ccc(C#N)cc3)cc2[C@H]2[C@H](CCN2S(=O)(=O)c2ccc(F)cc2)[C@@H]1CO	none
CS(=O)(=O)N1CCCCN2[C@H](C1)[C@H](c1ccc(C3=CCCC3)cc1)[C@@H]2CO	none
CN(C)C(=O)c1cccc(-c2ccc([C@H]3[C@@H](CO)N4C(=O)CN(C(=O)C5CCC5)C[C@@H]34)cc2)c1	none
